Results filed as inconclusive are left out. Active and inactive are the calls of the source. Unless noted, calls come from the whole dose curve; as a rule, active = well fitted curve in the direction sought with a large enough effect; inconclusive = small, poorly fitted or top-dose-only effect, or another doubt; inactive = no such curve, though single readings can be large; an effect the other way counts as inactive or inconclusive.
Legend:
[1] = Cell Viability - BJ (AID 421; calls by dose curve;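 note: potency is the fitted concentration of half-maximal effect; cells exposed to compound for 40 hours at 37 °C before readout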); conditions: BJ fibroblast viability, qHTS
Summary of the method: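 Cytotoxicity as drop in intracellular ATP (CellTiter-Glo, 20 min RT) after 40 hr compound exposure of BJ fibroblasts at 37 °C. Titrations scaled between DMSO and 100 uM tamoxifen, Hill-fitted for AC50.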

[2] = Cell Viability - Jurkat (AID 426;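 active = dose-dependent loss of cell ATP signal giving a full or clear fitted curve, ranked by lower potency value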; note: potency is the fitted concentration of half-maximal effect); conditions: qHTS
Summary of the method: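 Jurkat (Clone E6-1) cells, 5000/well in complete medium, exposed to compounds for 40 hr at 37C; intracellular ATP measured by CellTiter-Glo luminescence after 20 min at room temperature. AC50 from Hill fits.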

[3] = Cell Viability - Hek293 (AID 427;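 active = compounds whose dose-response curve shows a full or clear partial loss of cell viability, called from curve shape rather than a numeric limit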;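 note: potency is the fitted concentration of half-maximal effect; cells exposed to compound for 40 hours at 37 °C before reading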); conditions: qHTS
Summary of the method: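 Luminescent ATP content (CellTiter-Glo, 20 min at room temperature) was measured after a 40 hr, 37 °C compound exposure of HEK293 cells. AC50 values came from Hill-equation fits of qHTS concentration-response data normalized to DMSO and 100 uM tamoxifen.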

[4] = Cell Viability - HepG2 (AID 433; calls by dose curve;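 note: potency is the fitted concentration of half-maximal effect; potency for ATP loss meaning cytotoxicity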); conditions: qHTS
Summary of the method: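 Cytotoxicity is scored as loss of intracellular ATP in HepG2 cells exposed to compounds for 40 h. Concentration-response curves, normalized to DMSO and 100 uM tamoxifen, give AC50 values.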

[5] = Cell Viability - MRC5 (AID 434; calls by dose curve;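 note: potency is the fitted concentration of half-maximal effect; potency reflects cytotoxicity seen as loss of intracellular ATP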); conditions: MRC5 lung fibroblast viability, qHTS
Summary of the method: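 MRC5 normal human lung fibroblasts (1500/well) were treated with compounds for 40 hr at 37 °C in complete medium, and viable cells were measured as intracellular ATP by CellTiter-Glo luminescence. AC50 came from Hill fits, normalized to DMSO and 100 uM tamoxifen.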

[6] = Cell Viability - SK-N-SH (AID 435; calls by dose curve;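 note: potency is the fitted concentration of half-maximal effect; compound exposure lasted 40 h at 37 °C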); conditions: SK-N-SH neuroblastoma cell viability qHTS
Summary of the method: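 Cells seeded at 1500 per well and incubated 5 hr at 37 °C. Compound added, then 40 hr at 37 °C. CellTiter-Glo added, 20 min at room temperature, luminescence read.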

[7] = molecular target: Mitogen-activated protein kinase 10 (Mus musculus) (UniProt Q61831); test: JNK3 AlphaScreen Assay (AID 530; active = well fitted curve in either direction with a large enough effect, not every such curve was filed as active;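 note: kinase came from lysate of stimulated human HepG2 cells; signal reports phosphorylation of biotinylated GST-cJun 1-79 at Ser73 with 10 µM ATP; % is set by controls: 0 for no effect and ±100 for the full control effect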); conditions: JNK3 lysate, c-Jun phosphorylation; series mostly up to 57.1 µM
Summary of the method: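 Inhibitors reduce antibody binding to phosphorylated biotin-cJun, lowering AlphaScreen luminescence. Lysates from HepG2 cells pre-activated by IL-1beta plus TNF-alpha supplied JNK3; compounds were titrated.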

[8] = Cell Viability - N2a (AID 540); conditions: N2a mouse neuroblastoma cell viability; at 92.2 µM (top of the series);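 note: plate controls were DMSO alone for no effect and tamoxifen control for full effect; nearly all actives have a fitted effect of over 45% in size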
Summary of the method: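 Mouse neuroblastoma N2a cells, 1500/well, exposed to compounds 40 h at 37 °C in complete medium. Viability measured as cellular ATP by CellTiter-Glo luminescence; AC50 from Hill fits of concentration-response.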

[9] = Cell Viability - NIH 3T3 (AID 541); conditions: NIH 3T3 cell viability, qHTS; activity change, negative = cytotoxicity: at 92.2 µM (top of the series);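 note: plate controls were DMSO alone for no effect and tamoxifen positive control for full effect; nearly all actives have a fitted effect of over 25% in size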
Summary of the method: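 Mouse NIH 3T3 fibroblasts, 1000 cells/well, rested 5 hr at 37 °C, then exposed to compound for 40 hr at 37 °C in complete medium. Viability read as intracellular ATP by CellTiter-Glo luminescence; AC50 from Hill-equation fits of concentration-response data.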

[10] = Cell Viability - HUV-EC-C (AID 542); conditions: HUV-EC-C endothelial cell viability, qHTS; series mostly up to 92.2 µM; note: % is set by controls: 0 for no effect and ±100 for the full control effect; nearly all actives have a fitted effect of over 35% in size
Summary of the method: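 HUV-EC-C human vascular endothelial cells, 1000/well, exposed to compound for 40 hr at 37 °C in complete medium. Intracellular ATP was read by CellTiter-Glo luminescence. AC50 came from Hill-equation fits of concentration-response data.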

[11] = Cell Viability - H-4-II-E (AID 543); conditions: H-4-II-E rat hepatoma viability; series mostly up to 92.2 µM; note: % is set by controls: 0 for no effect and ±100 for the full control effect; nearly all actives have a fitted effect of over 35% in size
Summary of the method: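 Rat hepatoma H-4-II-E cells, 1500 per well, treated 40 h at 37 °C in complete medium. Cellular ATP read by CellTiter-Glo luminescence; AC50 from Hill fits of concentration-response.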

[12] = Cell Viability - SH-SY5Y (AID 544); conditions: SH-SY5Y neuroblastoma cell viability; viability change, negative = cytotoxic: at 92.2 µM (top of the series); note: nearly all actives have a fitted effect of over 55% in size
Summary of the method: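 SH-SY5Y human neuroblastoma cells (1500/well) incubated 5 h, then compound-treated 40 h at 37 °C in complete medium. Viability read as intracellular ATP by CellTiter-Glo luminescence after 20 min; AC50 from Hill-equation fits of qHTS concentration-response.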

[13] = Cell Viability - Renal Proximal Tubule (AID 545); conditions: renal proximal tubule cells viability; at 91.7 µM (top of the series), primary cells of rat origin unless noted; note: nearly all actives have a fitted effect of over 40% in size
Summary of the method: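 Cytotoxicity is scored as a concentration-dependent drop in cellular ATP in primary rat renal proximal tubule cells exposed for 40 hr. AC50 derives from Hill modelling.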

[14] = Cell Viability - Mesenchymal (AID 546); conditions: mesenchymal cells viability, qHTS; series mostly up to 91.7 µM;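 note: cells exposed to compound for 40 hours before reading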
Summary of the method: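 Normal human renal glomerulus-derived kidney mesenchymal cells, 1000 per well in complete medium, were treated with compounds for 40 hr at 37 °C. Viability was read as intracellular ATP by CellTiter-Glo luminescence; AC50 values came from Hill-equation fits of qHTS concentration-response data.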

[15] = Cellular Toxicity (caspase-3) HepG2 (AID 654); conditions: HepG2 caspase-3 activation, luminescence, 0% = DMSO only, 100% = tamoxifen; series mostly up to 92.2 µM;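 note: cells exposed to compound for 16 hours before reading; 0% = DMSO alone and 100% = caspase signal from 100 µM tamoxifen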
Summary of the method: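 HepG2 cells (1500/well) were treated 16 h at 37 °C in complete medium, then caspase 3/7 activity was read by Caspase-Glo luminescence. Data were normalized to DMSO and 100 uM tamoxifen; AC50 came from Hill-equation fits of qHTS concentration-response.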

[16] = Cellular Toxicity (caspase-3) Jurkat (AID 655); conditions: Jurkat caspase-3 activation, luminescence, DMSO = 0%, tamoxifen = 100%; at 92.2 µM (top of the series);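 note: cells exposed to compound for 16 h at 37 °C before reading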
Summary of the method: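 Caspase 3/7 activation is scored as increased luminescence in Jurkat cells cultured with compound for 16 hours in complete medium. AC50 values come from Hill fits of qHTS concentration-response data normalized to DMSO and 100 uM tamoxifen controls.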

[17] = Cellular Toxicity (caspase-3) HUV-EC-C (AID 656); conditions: HUV-EC-C cells, caspase-3 activation (apoptosis), vehicle = 0, 100 µM tamoxifen = 100%; series mostly up to 92.2 µM
Summary of the method: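 Read-out: luminescence proportional to caspase 3/7 activity, measured 20 min after adding Caspase-Glo 3/7 reagent. Cells (HUV-EC-C) had received compound for 16 hr at 37°C. Increases relative to DMSO and 100 uM tamoxifen gave concentration-response AC50 values.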

[18] = Cellular Toxicity (caspase-3) SHSY5Y (AID 657); conditions: SH-SY5Y caspase-3 activation, DMSO zero, 10 µM staurosporine = 100%; series mostly up to 91.7 µM
Summary of the method: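 Cells plated and incubated 5 h at 37 °C, dosed over a concentration range, incubated 16 h, then given Caspase-Glo 3/7 reagent for 1 h at room temperature before luminescence reading. Staurosporine (10 uM) defined full stimulation.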

[19] = Cellular Toxicity (caspase-3) BJ (AID 658); conditions: BJ fibroblasts, luminescence, normalized: DMSO 0%, staurosporine 100%; series mostly up to 91.7 µM
Summary of the method: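 Luminescent aminoluciferin-substrate cleavage reports caspase 3/7 activity in normal human BJ fibroblasts after 16 hr compound exposure at 37 °C. Normalized to DMSO (basal) and 10 uM staurosporine (100%); AC50 from Hill fit of concentration-response.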

[20] = Cellular Toxicity (caspase-3) MRC-5 (AID 659); conditions: MRC-5 cells, luminescence, normalized: DMSO 0%, 10 µM staurosporine 100%; series mostly up to 91.7 µM
Summary of the method: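 Luminescence from caspase-cleaved aminoluciferin substrate (Caspase-Glo 3/7, 1 hr RT) reports caspase 3/7 activity in MRC-5 lung fibroblasts after 16 hr compound exposure. Normalized to DMSO basal and 10 uM staurosporine as 100%; AC50 from Hill fits.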

[21] = Cellular Toxicity (caspase-3) Mesangial (AID 660); conditions: mesangial cells, normalized: DMSO 0%, 100 µM tamoxifen 100%; series mostly up to 91.7 µM;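 note: cells exposed to compound for 16 h before the caspase read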
Summary of the method: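 Human renal glomerular mesangial cells, 1000/well, 5 h at 37 C before 16 h compound treatment. Caspase-Glo 3/7 luminescence after 20 min; normalized to DMSO and 100 uM tamoxifen, AC50 from Hill fit.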

[22] = Cellular Toxicity (caspase-3) SK-N-SH (AID 661); conditions: SK-N-SH caspase-3 activation, qHTS, DMSO as zero, staurosporine as full; series mostly up to 91.7 µM
Summary of the method: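 Human SK-N-SH neuroblastoma cells, 1500/well, were exposed to compounds for 16 hours at 37 °C. Caspase-Glo 3/7 luminescence was normalized to DMSO (basal) and 10 uM staurosporine (100%), and AC50 came from a Hill fit.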

[23] = Cellular Toxicity (caspase-3) H-4-II-E (AID 663); conditions: H-4-II-E rat hepatoma, scaled: DMSO 0%, 100 µM tamoxifen 100%; series mostly up to 92.2 µM;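 note: cells exposed to compound for 16 hr before readout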
Summary of the method: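 Luminescence from caspase-cleaved aminoluciferin substrate, read 20 min after reagent addition, reports caspase 3/7 activation in rat H-4-II-E cells after 16 hr compound exposure. Normalized to DMSO (basal) and 100 uM tamoxifen (100%); AC50 from Hill fits.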

Oc1ccc(Cl)cc1Cl
inactive: Potency [1] > 92 µM | Potency [2] > 92 µM | Potency [3] > 92 µM | Potency [4] > 92 µM | Potency [5] > 92 µM | Potency [6] > 92 µM | outcome [7] | activity change, negative = cytotoxicity [8] -5.05% | activity change, negative = cytotoxicity [9] -8.01% | Potency [10] | Potency [11] | Potency [12] | activity change, negative = cytotoxicity [13] -7.07% | outcome [14] | outcome [15] | caspase-3 activation [16] 3.55% | outcome [17] | outcome [18] | outcome [19] | outcome [20] | outcome [21] | outcome [22] | outcome [23]
